Screens: PubChem BioAssay, National Center for Advancing Translational Sciences (NCATS)
Shiga inhibitor – Shiga toxin inhibition | Vero cells, Shiga toxin protein synthesis inhibition reporter | inhibition, % at 38.7 µM | 290,000 tested, 9.2% active; in the data active means inhibition mostly above about 28%, no sharp cut-off; inactive means mostly below about 43%; further: 0% is about no effect
Pf growth 48h – P. falciparum growth inhibition at 48 hours (one generation); Potency, µM (doses to about 28.7 µM), without a hit: at the top dose activity change, negative = inhibition, hits mostly inhibitors; P. falciparum luciferase growth in erythrocytes, 48 h; 310,000 tested, 5.9% active; further: potency means the concentration at half of the fitted maximal effect; on the % scale 0 is the no-effect control and ±100 the full control effect
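A one-generation exposure of luciferase-tagged malaria parasites in RPMI 1640/Albumax erythrocyte culture, 37 C and 5% CO2. Inhibition is inferred from decreased luminescence after adding detection reagent.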
CHX counter – counter-screen for Shiga toxin inhibitors: cycloheximide protein synthesis inhibition; cell reporter, cycloheximide protein synthesis inhibition counterscreen; 300,000 tested, 12% active; max response, %; in the data active means max response mostly above about 13%, no sharp cut-off; inactive means mostly below about 14%; further: read at 38.3 µM for the half of the compounds with a filed dose; 0% is about no effect
Pf growth 96h – P. falciparum growth inhibition at 96 hours; P. falciparum luciferase reporter growth, 96 h; Potency, µM (doses to about 28.7 µM), inactives show top-dose activity change, negative = inhibition, actives largely listed as inhibitors; AID 504834; 320,000 tested, 6.9% active; further: potency means the concentration at half of the fitted maximal effect; on the % scale 0 is the no-effect control and ±100 the full control effect
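Readout is luminescence from an integrated firefly luciferase in P. falciparum. Red cells, 2% hematocrit and 0.05% parasitemia final, were cultured with compound through two parasite generations (96 hours) at 37 C, 5% CO2.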
LmPK inhibitor – LmPK (Leishmania mexicana) enzyme inhibition | Q27686 | purified LmPK, Kinase-Glo ATP luminescence, 1 h | Potency, µM (top dose mostly 57.5 µM), for inactives: at the top dose activity change, negative = inhibition, usual class: inhibitors | 290,000 tested, 0.37% active; further: potency means the concentration at half of the fitted maximal effect; on the % scale 0 is the no-effect control and ±100 the full control effect
Target sequence (Q27686 whole entry, looked up): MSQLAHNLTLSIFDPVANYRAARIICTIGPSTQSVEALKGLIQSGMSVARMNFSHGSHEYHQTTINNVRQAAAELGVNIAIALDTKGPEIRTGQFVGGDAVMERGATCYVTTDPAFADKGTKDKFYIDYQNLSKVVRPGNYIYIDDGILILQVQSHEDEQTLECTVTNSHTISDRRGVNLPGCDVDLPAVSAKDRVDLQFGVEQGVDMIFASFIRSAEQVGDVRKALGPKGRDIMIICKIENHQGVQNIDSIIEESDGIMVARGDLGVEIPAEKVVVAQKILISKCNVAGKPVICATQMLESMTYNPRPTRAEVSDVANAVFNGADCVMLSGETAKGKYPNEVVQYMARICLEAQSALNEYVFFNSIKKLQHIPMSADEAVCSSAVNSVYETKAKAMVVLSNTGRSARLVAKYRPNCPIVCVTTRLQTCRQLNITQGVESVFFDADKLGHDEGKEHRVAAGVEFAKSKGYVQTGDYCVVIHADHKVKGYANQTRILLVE
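0.1 nM LmPK, 0.5 mM PEP, 0.1 mM ADP; 50 mM imidazole pH 7.2, 7 mM MgCl2, 50 mM KCl; 1 h RT. Kinase-Glo luminescence readout, normalized to no-enzyme (full inhibition) and uninhibited wells.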
Active calls of the source: *; u = inconclusive; x = no result given; + = active, no number. Only some compounds are listed: those with a hit (about 22% of all), similar ones and a draw of the others. Unless noted, the call rests on the fitted dose curve; in most records, active means well fitted inhibition curve with a large enough effect; inconclusive means small, poorly fitted or top-dose-only effect, or another doubt; inactive means no such curve, though single readings can be large or run the other way.

SMILES	Shiga inhibitor	Pf growth 48h	CHX counter	Pf growth 96h	LmPK inhibitor
CN(C)S(=O)(=O)c1cccc(NC(=S)NC23CC4CC(CC(C4)C2)C3)c1	-8	u	-2	u	2%
O=C(c1ccc(S(=O)(=O)N2CCCC2)cc1)N1CCCCC1	x	35%	x	7%	x
CCOC(=O)CNC(=O)C12CC3CC(C1)CC(c1ccc(C)cc1)(C3)C2	-6	0%	6	5%	3%
Cc1noc(C)c1-c1ccc2ncnc(NC(C)c3ccccc3)c2c1 (configuration not stated)	-17	x	1	x	x
CCOC(=O)c1ccc(NC(=S)N(CCCN(CC)CC)Cc2ccco2)cc1	-9	u	-4	15µM*	-1%
CCCCn1nnc(NC(=O)c2ccc(-c3cccc([N+](=O)[O-])c3)o2)n1	20	1%	16	66%	1%
CCCn1nnc(NC(=O)c2ccc3c(c2)OCO3)n1	89*	84%	54*	158%	-15%
O=c1oc2ccccc2n1CCCOc1ccccc1	95*	42%	33*	12µM*	7%
COc1cc(C(=O)NC(=S)Nc2ccc(N3CCCC3)cc2)cc(OC)c1OC	12	9.3µM*	-1	u	-2%
CCCCn1nnc(NC(=O)c2cc3ccccc3o2)n1	42*	143%	44*	x	-10%
CCOC(=O)c1oc2ccc(Br)cc2c1COC(=O)C1=COCCO1	x	35%	x	3%	x
CC(C)(C)C1CCc2nc(NC(=O)Cc3cn4ccsc4n3)sc2C1 (configuration not stated)	146*	-12%	37*	x	-1%
CC(C)CCn1c(O)c(N=NC(=O)c2ccco2)c2ccccc21	24*	u	22	u	4%
Cc1cc2cc(C(c3nnnn3Cc3ccco3)N3CCc4ccccc43)c(=O)[nH]c2cc1C (configuration not stated)	-6	0%	-2	u	3%
Cc1nc2c(ccc3nc(NC(=O)C(c4ccccc4)c4ccccc4)sc32)s1	-11	3.7µM*	-2	10µM*	1%
COC(=O)c1cc(CNC(=O)c2ccc(N3CCCC3)c([N+](=O)[O-])c2)ccc1OC	-14	u	-3	-6%	-1%
O=c1c2ccccc2nc(/C=C/c2c[nH]c3ccccc23)n1CCO	65*	u	38*	20%	3%
CCC(=O)Nc1nnc(SCc2ccccc2F)s1	79*	36%	15	-5%	0%
COc1ccc(S(=O)(=O)N2CCCN(Cc3cccc(F)c3)CC2)cc1	18	19%	-2	12µM*	-8%
CN(C)c1ccc(NC(=S)NC23CC4CC(CC(C4)C2)C3)cc1	52*	5.2µM*	44*	0.59µM*	6%
Cn1nnc(NC(=S)NC(=O)Cc2ccccc2)n1	17	-18%	6	2.1µM*	5%
COc1ccc(OCC(=O)Nc2ccc(N3CCCCC3)cc2)cc1	26	3%	4	u	-4%
Cc1ccc(Nc2nc3ccccc3n3cnnc23)cc1C	31*	x	37*	0%	3%
O=C1c2ccccc2C(=O)N1CCn1c(=O)oc2ccccc21	41*	22%	31*	0%	-1%
Cc1ccc(NC(=O)CSc2ncnc3ccccc23)cc1S(=O)(=O)N1CCCCCC1	-10	u	1	u	-4%
SMILES	Shiga inhibitor	Pf growth 48h	CHX counter	Pf growth 96h	LmPK inhibitor
CCn1cc(C(=O)OCc2ccccc2)c(=O)c2ccc(C)nc21	-2	u	1	-26%	-8%
CC(=O)/C=C\c1ccccc1OC(=O)c1cc2ccccc2oc1=O	2	-7%	11*	-26%	1%
Cc1ccc2[nH]c(=O)c(C(c3nnnn3Cc3ccccc3)N3CCc4ccccc43)cc2c1 (configuration not stated)	-11	x	4	x	11%
O=C(CN1CCN(S(=O)(=O)c2ccc(Cl)cc2)CC1)N1CCCC1	x	1%	x	5%	x
O=c1c2ccccc2nc(/C=C\c2ccccc2[N+](=O)[O-])n1-c1ccccc1O	8	6.6µM*	9	u	-1%
COc1ccccc1NNC(=O)C(O)(c1ccccc1)c1ccccc1	15	2%	-1	-1%	-1%
COc1ccc([C@H]2CC(=O)C=C(c3c(OC)cccc3OC)C2)cc1	x	u	x	-17%	x
CCOC(=O)c1ccc(NC(=O)c2ccc(NC(=O)c3ccccc3)cc2)cc1	-13	x	-4	29%	1%
CC(C)OC(=O)c1ccc2nc3ccccc3nc2c1	125*	70%	87*	124%	0%
O=c1oc2ccccc2n1CCCCCn1c(=O)oc2ccccc21	4	u	19	u	1%
O=S(=O)(C/C(=C/CO)S(=O)(=O)c1ccccc1)c1ccccc1	41	u	26*	u	1%
COCCNC(=O)c1cn(C)c(=O)c2cc(OC)c(OC)cc12	4	13%	-3	8.3µM*	-2%
O=C(COC(=O)c1ccc(Cl)s1)c1ccc[nH]1	73*	-4%	27*	33%	2%
Cc1nnc(N/N=C/c2cc([N+](=O)[O-])c(N3CCC(C)CC3)cc2N2CCC(C)CC2)n1N	24	5.9µM*	13	x	6%
CC(C)CSC1=NSC2=NC(=O)/C(=C\c3ccccc3)C(=N)N12	77*	337%	38*	u	2%
O=C(CN1CCN(C(=O)C2CCC2)CC1)Nc1ccc(F)cc1	x	-17%	x	-2%	x
CCCCn1nnc(NC(=O)c2ccc(-c3ccccc3)cc2)n1	+	u	41*	70%	-2%
COc1ccc(Cc2nnc(SCc3c(C)noc3C)n2C2CCCCC2)cc1OC	51*	9.3µM*	13	u	-19%
CCN(CC)S(=O)(=O)c1ccc(NC(=O)c2ccc(CN3CCOCC3)cc2)cc1	5	6.6µM*	1	-15%	2%
Cc1cc(/C=C(\C#N)C(=O)OCC(=O)Nc2ccc(OC(F)F)cc2)c(C)n1CC(C)C	32	0%	26*	29%	0%
Nn1c(Cc2ccc(F)cc2)n[nH]c1=S	-15	5%	-1	14%	9%
Cc1nc(NC(=O)c2cc3ccccc3o2)ccc1Br	23	120%	11	-11%	4%
CC(=O)Nc1ccc(S(=O)(=O)Nc2ccc([N+](=O)[O-])cc2)cc1	x	-3%	x	-9%	x
Cc1cc(C)nc(SCC(=O)NC2CCCC2)n1	0	-1%	-4	-2%	-1%
Cc1cccc2sc(NC(=O)C3CSC4(C)CCC(=O)N34)nc12 (configuration not stated)	-5	-15%	2	-14%	0%
